The record followed here is PubChem BioAssay (Tox21).

Structures are written as SMILES. “And” between values parts separate entries of the source, which are not always exact repeats. Equal entries are not always repeated. Records with an inconclusive call do not appear. Values without a mark were called inactive. The source made the active and inactive calls. Unless noted, calls come from the whole dose curve; as a rule, active = well fitted curve in the direction sought with a large enough effect in the repeat runs; inconclusive = weak or mixed curves; inactive = no such curve, though single readings can be large; an effect the other way counts as inactive or inconclusive.

A short description of test [1]: qHTS assay to identify small molecule antagonists of the retinoid-related orphan receptor gamma (ROR-gamma) signaling pathway - cell viability counter screen (AID 1159520). For activity, negative = cytotoxicity: % is set by controls: 0 for no effect and ±100 for the full control effect. Note: nearly all actives have a fitted effect of over 50% in size. Note: potency is the fitted concentration of half-maximal effect. The gist of the method: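 Cytotoxicity was read from cellular ATP (CellTiter-Glo luminescence) after 16 hr at 37 C with 1 uM doxycycline induction. The inducer was added 2 hr after compound transfer to Tet-on ROR gamma CHO cells.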

Test [2] addresses Nuclear receptor ROR-gamma (Homo sapiens) (UniProt P51449). The test is described as follows: qHTS assay to identify small molecule antagonists of the retinoid-related orphan receptor gamma (ROR-gamma) signaling pathway (AID 1159521; note: nearly all actives have a fitted effect of over 50% in size; note: potency is the fitted concentration of half-maximal effect;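 for activity change, negative = inhibition: CHO cells with doxycycline inducible ROR-gamma driving an RORE luciferase reporter; top concentration of the series differs between compounds; % is set by controls: 0 for no effect and ±100 for the full control effect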). The gist of the method: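 Tet-on ROR-gamma CHO cells with ROR response element-luciferase reporter; compounds added 2 hr before 1 uM doxycycline induction, then 16 hr at 37 C. Antagonism scored as decreased ONE-Glo luminescence.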
In general terms: In qHTS, concentration-response curves come from the screen itself.

Test [3] in a line: qHTS assay to identify small molecule agonists of the AP-1 signaling pathway - cell viability counter screen (AID 1159525; calls by dose curve; note: nearly all actives have a fitted effect of over 55% in size; note: potency is the fitted concentration of half-maximal effect). The gist of the method:
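Luminescent ATP readout (Cell Titer Glo, 30 min RT), normalised to DMSO and tetra n-octyl ammonium bromide controls. Cells were ME-180 AP-1-bla in 0.5% dialyzed FBS Opti-MEM, with a 5 h, 37 °C compound exposure.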

A short description of test [4]: qHTS assay to identify small molecule agonists of the AP-1 signaling pathway (AID 1159526; calls by dose curve; note: % is set by controls: 0 for no effect and ±100 for the full control effect).
In test [5] the target is Retinoic acid receptor RXR-alpha (Homo sapiens) (UniProt P19793). The experiment in a line: qHTS assay to identify small molecule agonists of the RXR signaling pathway (AID 1159527; calls by dose curve; note: % is set by controls: 0 for no effect and ±100 for the full control effect; nearly all actives have a fitted effect of over 35% in size). The gist of the method: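 GeneBLAzer RXR-alpha-UAS-bla HEK 293T cells in 2% charcoal-stripped FBS medium were exposed to compounds for 16 hr at 37 C in agonist mode. Beta-lactamase reporter read as 460/530 nm FRET ratio after 2 hr substrate loading.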

Test [6] is described as follows: qHTS assay to identify small molecule agonists of the RXR signaling pathway - cell viability counter screen (AID 1159529). For activity change, negative = cytotoxicity: series mostly up to about 77 µM; % is set by controls: 0 for no effect and ±100 for the full control effect. Note: nearly all actives have a fitted effect of over 50% in size. Note: potency is the fitted concentration of half-maximal effect. The gist of the method: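 RXR-alpha-UAS-bla HEK 293T cells in medium with 2% charcoal-stripped FBS were pre-incubated 5 hr, then compound-treated 16 hr at 37 C. Viability was read by CellTiter-Glo luminescence in the same wells as the beta-lactamase assay, with tetraoctyl ammonium bromide as positive control.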

Test [7] in a line: qHTS assay to identify small molecule antagonists of the retinoid acid receptor (RAR) signaling pathway - cell viability counter screen (AID 1159551). Note: % is set by controls: 0 for no effect and ±100 for the full control effect; nearly all actives have a fitted effect of over 35% in size. The gist of the method: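 Luminescent ATP quantitation (CellTiter-Glo) gave cell viability in C3RL4 cells exposed to test chemicals for 6 h at 37 C alongside 1 uM final retinol.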
The nature of test [8]: qHTS assay to identify small molecule antagonists of the retinoic acid receptor (RAR) signaling pathway (AID 1159552; note: % is set by controls: 0 for no effect and ±100 for the full control effect; nearly all actives have a fitted effect of over 50% in size). The gist of the method: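 Retinol signaling pathway inhibitors screened in C3RL4 RARE-luciferase reporter cells seeded overnight at 37 C, then compounds added with 1 uM (final) retinol as pathway substrate. After 6 hr at 37 C, luciferase luminescence read after 30 min at room temperature.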

The nature of test [9]: qHTS assay to identify small molecule antagonists of the estrogen related receptor (ERR) signaling pathway from Tox21 library - cell viability counter screen (AID 1224834). Note: nearly all actives have a fitted effect of over 30% in size. Note: potency is the fitted concentration of half-maximal effect. The gist of the method:
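Fluorescence from CellTiter-Fluor gives the viability read-out, taken 30 min after reagent addition. Before that, ERR cells seeded 6 h earlier were incubated with compounds for 17.5 h at 37 C.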

The nature of test [10]: qHTS assay to identify small molecule agonists of the vitamin D receptor (VDR) signaling pathway - cell viability counter screen (AID 743224). The gist of the method:
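Luminescence from CellTiter-Glo, read after 30 min at room temperature, reports viability of VDR-bla cells treated with compounds for 16 h at 37C in the wells used for the beta-lactamase FRET read.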

Test [11] in a line: qHTS assay to identify small molecule antagonists of the vitamin D receptor (VDR) signaling pathway - cell viability counter screen (AID 743225). The gist of the method:
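VDR-UAS-bla HEK 293T cells were plated and incubated 4 h at 37C, then dosed with compound plus 3 nM (final) 1-alpha,25-dihydroxyvitamin D3 for 16 h. After the 2 h beta-lactamase read, viability in the same wells was read as CellTiter-Glo luminescence after 30 min at room temperature.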

The nature of test [12]: qHTS assay to identify small molecule agonists of the retinoic acid receptor (RAR) signaling pathway (AID 1159553). Note: potency is the fitted concentration of half-maximal effect. The gist of the method:
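Luminescence from a RARE-driven luciferase reporter in C3RL4 cells served as the read-out, measured after 30 min with detection reagent at room temperature. Compounds in DMSO were applied for 6 hr at 37 C following overnight seeding.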

Sequence of Retinoic acid receptor RXR-alpha (Homo sapiens) (P19793 whole entry, looked up): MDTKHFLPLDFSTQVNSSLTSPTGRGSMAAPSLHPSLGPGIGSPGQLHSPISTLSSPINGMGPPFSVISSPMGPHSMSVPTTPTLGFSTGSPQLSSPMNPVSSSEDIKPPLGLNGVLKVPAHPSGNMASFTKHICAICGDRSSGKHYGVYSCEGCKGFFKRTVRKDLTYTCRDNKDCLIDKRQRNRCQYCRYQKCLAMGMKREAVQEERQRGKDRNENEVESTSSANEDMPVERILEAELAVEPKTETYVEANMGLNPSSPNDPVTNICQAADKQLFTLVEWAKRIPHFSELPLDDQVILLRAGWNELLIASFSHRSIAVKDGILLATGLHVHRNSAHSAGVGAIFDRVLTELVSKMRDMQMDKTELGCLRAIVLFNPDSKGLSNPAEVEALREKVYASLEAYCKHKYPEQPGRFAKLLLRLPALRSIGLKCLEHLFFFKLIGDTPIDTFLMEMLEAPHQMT

As to `CCCC(O)C(O)CO` (stereo unspecified), the Potency entry in test [1], in [2], in test [3], in test [4], in test [5] and in [6] was “inactive” throughout. Moreover, the Potency entry in test [7], in test [8] and in test [9] was “inactive” in each case.

Take `CCOB(OCC)OCC`: the Potency result in test [1], in test [2], in test [3], in test [4], in test [5] and in test [6] was “inactive” throughout. In addition, the Potency result in test [7], in test [8] and in [9] was “inactive” throughout.

On to `Cc1cc(C)c(C=O)c(C)c1`, for which the Potency result in [1], in test [2], in test [3], in test [4], in test [5] and in test [6] was “inactive” in each case. Moreover, the Potency entry in test [7], in test [8] and in test [9] was “inactive” throughout.

In the case of `OCCN1CN(CCO)CN(CCO)C1`, the Potency entry in test [1], in test [2], in [3], in [4], in test [5] and in test [6] was “inactive” each time. Also, the Potency result in [7], in [8] and in test [9] was “inactive” each time.

On to `CC(C)CCOCCC(C)C`, for which the Potency entry in test [1], in test [2], in [3], in test [4], in [5] and in [6] was “inactive” each time. The Potency result in [7], in [8] and in [9] was “inactive” in each case.

On to `Cc1cccc(N(C)C)c1`, for which the Potency entry in [1], in [2], in test [3], in test [4], in [5] and in test [6] was “inactive” each time. The Potency entry in test [7], in test [8] and in test [9] was “inactive” throughout.

`COc1nccnc1CC(C)C`: the Potency entry in test [1], in test [2], in test [3], in [4], in test [5] and in test [6] was “inactive” each time. The Potency result in [7], in [8] and in test [9] was “inactive” throughout.

On to `CC(C)=CCCC(C)CCOC(=O)C(C)C` (stereo unspecified), for which the Potency result in test [1], in test [2], in test [3], in test [4], in [5] and in test [6] was “inactive” throughout. Moreover, the Potency result in test [7], in [8] and in test [9] was “inactive” in each case.

Take `O=c1cccc[nH]1`: the Potency entry in test [1], in test [2], in test [3], in [4], in test [5] and in [6] was “inactive” in each case. The Potency result in test [7], in test [8] and in [9] was “inactive” throughout.

With `Cc1cncc(C)c1`, the Potency result in test [1], in test [2], in [3], in test [4], in test [5] and in test [6] was “inactive” throughout. Besides, the Potency entry in [7], in test [8] and in test [9] was “inactive” in each case.

Consider `O=C[C@H](O)[C@H](O)[C@H](O)CO`, for which the Potency entry in [1], in test [2], in test [3], in test [4], in test [5] and in test [6] was “inactive” in each case. For the same compound, the Potency entry in [7], in test [8] and in test [9] was “inactive” in each case.

For `CCCCN(C)C`, the Potency entry in [1], in test [2], in test [3], in test [4], in test [5] and in [6] was “inactive” each time. Further, the Potency entry in test [7], in [8] and in test [9] was “inactive” in each case.

Take `COc1ccccc1C=O`: the Potency result in [1], in test [2], in [3], in test [4], in test [5] and in test [6] was “inactive” in each case. Also, the Potency entry in [7], in [8] and in test [9] was “inactive” in each case.

With `c1ccc2c(c1)CCC2`, the Potency entry in [1], in test [2], in test [3], in [4], in test [5] and in test [6] was “inactive” each time. Also, the Potency entry in test [7], in test [8] and in test [9] was “inactive” in each case.

For `C=C/C=C/C=C/CCCCC`, in test [1], the activity, negative = cytotoxicity is -9.56% [at 19 µM]. Moreover, the activity change, negative = inhibition in test [2] was -0.464% [at 19 µM]. Also, the activation in test [4] was 2.42% [at 15.8 µM]; in test [5], -4.02% [at 15.8 µM]. In addition, the activity change, negative = cytotoxicity is -9.45% [at 15.8 µM] in [6] and -3.82% [at 19 µM] in [7]. The activity, negative = inhibition in [8] was 7.32% [at 19 µM]. In addition, the viability change, negative = cytotoxic in test [9] was -1.2% [at 19 µM].

As for `CCc1ccc(C)nc1`, the Potency entry in [1], in test [2], in test [3], in [4], in test [5] and in [7] was “inactive” throughout. In addition, in test [8], the Potency result is “inactive”.

Consider `Oc1cc2ccccc2cc1O`, for which the Potency entry in [1], in [2], in test [4], in test [5], in [6] and in [7] was “inactive” each time. Further, the Potency result in test [8] and in test [9] was “inactive” each time.

Turning to `CCc1cccc(CC)c1N(COC)C(=O)CS(=O)(=O)O`, the Potency result in test [1], in test [2], in [3], in test [4], in test [5] and in [7] was “inactive” throughout. In test [8], the Potency result was “inactive”.

With `CC(C)C(=O)OCc1ccccc1`, the Potency entry in [1], in test [2], in test [3], in test [4], in test [5] and in test [7] was “inactive” each time. For the same compound, the Potency entry in test [8] and in test [9] was “inactive” in each case.

`O=C=NCc1cccc(CN=C=O)c1`: the activity, negative = cytotoxicity in test [1] is 5.39% [at 19 µM]. The activity change, negative = inhibition in test [2] is -2.4% [at 19 µM]. Further, the activation in test [4] was -14% [at 15.8 µM]; in test [5], -0.945% [at 15.8 µM]. The activity change, negative = cytotoxicity in test [6] is -2.82% [at 15.8 µM]; in [7], 2.07% [at 19 µM]. In addition, the activity, negative = inhibition in test [8] is 6.56% [at 19 µM]. Moreover, in [9], the viability change, negative = cytotoxic is 0.396% [at 19 µM].

As to `CC1=CP(=O)(c2ccccc2)CC1` (stereo unspecified), the Potency entry in test [1], in [2], in test [3], in [4], in [5] and in test [7] was “inactive” each time. In addition, the Potency entry in test [8] and in [9] was “inactive” throughout.

Take `CO[Si](CCC1CCC2OC2C1)(OC)OC` (stereo unspecified): the Potency result in test [1], in [2], in test [4], in [5], in test [6] and in test [7] was “inactive” throughout. Further, the Potency result in test [8] and in test [9] was “inactive” throughout.

For the compound `CCCCCCCCCCCCOC(=O)c1cc(O)c(O)c(O)c1`, the Potency in test [10] was 27.4 µM (active) and 21.9 µM (active); in test [11] it was 43.5 µM (active) and 24.5 µM (active); in test [1], 2.42 µM (active) and 4.86 µM (active); in [2], 2.16 µM (active) and 2.17 µM (active); in test [3], 43.5 µM (active) and 38.9 µM (active); in test [6], 27.4 µM (active) and 34.7 µM (active). Besides, the Potency in test [12] is 172 nM (active) and 386 nM (active); in test [9], 60.9 µM (active) and 27.3 µM (active). For the same compound, the Potency entry in test [8] is “inactive”.

As for `Clc1nc2ccccc2s1`, the Potency result in test [1], in [2], in [4], in [5], in [7] and in [8] was “inactive” in each case. Besides, in [9], the Potency entry was “inactive”.

For the compound `O=S(=O)(O)c1cc(S(=O)(=O)O)c2ccc3c(S(=O)(=O)O)cc(S(=O)(=O)O)c4ccc1c2c43`, in test [1], the activity, negative = cytotoxicity is 3.7% [at 19 µM]. In test [2], the activity change, negative = inhibition is 12.6% [at 19 µM]. The activation is -3.16% [at 15.8 µM] in test [4] and -3.71% [at 15.8 µM] in test [5]. Also, the figures for the activity change, negative = cytotoxicity in test [6] and in test [7] were -4.37% [at 15.8 µM] and 4.17% [at 19 µM], respectively. For the same compound, in [8], the activity, negative = inhibition was 14.4% [at 19 µM].
